# Compounds without any hit were thinned out: in the full panel of roughly 79,000, 15% have a hit. The source made the active and inactive calls. Cut-off read from the data, not from the text of the source: active = growth inhibition above about 70%; inactive = the rest.
# Test: NCI Yeast Anticancer Drug Screen. Data for the mlh1 strain (AID 171);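 note: 0% = growth of vehicle-treated control cultures of the same strain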
# Details: S. cerevisiae mlh1 strain growth inhibition; at 11.0 µM; active compounds read high
# Outline: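 Vehicle-normalised growth inhibition of a repair- or checkpoint-altered yeast strain following compound treatment.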
row,Structure (SMILES),growth inhibition
1,CCCC(=O)Oc1ccc(/C=N/NC(N)=S)nc1,-8% (inactive)
2,CCc1nc2ccc(NCCN(C)C)c3c(=O)c4ccccc4n1c23,29% (inactive)
3,Cc1sc2ccc3ccccc3c2[n+]1C,-70% (inactive)
4,COc1c(O)c(C=O)c(Br)c(C=O)c1O,9% (inactive)
5,Cc1ccc(Cl)cc1NC(=O)OCCN(C)C(=O)Nc1cc(Cl)ccc1C,-33% (inactive)
6,Cc1nc2ccccc2nc1NNc1ccccc1,7% (inactive)

# Same assay, conditions: S. cerevisiae mlh1 strain growth inhibition; at 33.0 µM; active compounds read high
row,Structure (SMILES),growth inhibition
1,CN(C)c1ccc(C2CC(C)(O)Oc3cc4c(cc32)OCO4)cc1 (centres undefined),11% (inactive)
2,O=P(NC1CCCCC1)(OCc1ccccc1)OCc1ccccc1,4% (inactive)
3,C[Si](C)(C)/C=C/CCNC(C#N)c1ccccc1 (centres undefined),33% (inactive)
4,CCOc1ccc(NC(=O)C2=C(C)NC(C)=C(C(=O)Nc3ccc(OCC)cc3)C2c2cccc([N+](=O)[O-])c2)cc1,25% (inactive)
5,CN(C)CCOC1(Cc2ccc(F)cc2)CCC(C(C)(C)C)CC1 (centres undefined),58% (inactive)
6,CC1(C)CC(=O)C(/C=N/c2nc(-c3ccccc3)cs2)=C(O)C1,45% (inactive)
7,CC(=O)Nc1ccc2c(c1)Cc1cc(N=C3C=CC(=O)O3)ccc1-2,99% (active)
8,O=C1C=C(Cl)C(=O)C(c2ccc(Cl)cc2)=C1,97% (active)
9,CNCCCNc1c2ccccc2nc2cccc([N+](=O)[O-])c12,94% (active)
10,CCCCCCCCCCCC(O)S(=O)(=O)O (centres undefined),3% (inactive)
11,CC(C)OC(=O)c1ccc(CCc2cc(O)c(Br)cc2O)cc1,72% (active)
12,CCc1cc(O)c(Cl)c(C)c1Cl,40% (inactive)
13,C(=Nc1ccc(-c2cc(-c3ccccc3)nc3ccc4ccccc4c23)cc1)c1ccccc1,-8% (inactive)
14,CSc1nc(C)c(CCOC(C)=O)c(N=P(c2ccccc2)(c2ccccc2)c2ccccc2)n1,-2% (inactive)
15,CS(=O)(=O)SCc1ccc([N+](=O)[O-])cc1,99% (active)
16,COC1=C(OC)C(=O)C(Sc2ccc3ccccc3c2)=CC1=O,95% (active)
17,COc1nc2c(c(=O)n1C)N=C(c1ccccc1)[C@H](C(CC(=O)c1ccccc1)c1ccccc1)C(c1ccccc1)N2 (some centres undefined),34% (inactive)

row,Structure (SMILES),growth inhibition
1,Cc1cc(-c2cc(C)c(O)c(C(C)(C)C)c2)cc(C(C)(C)C)c1O,9% (inactive)
2,Nc1cc(N)c(N=Nc2cccc3c(S(=O)(=O)O)cccc23)cc1N=Nc1cc([N+](=O)[O-])ccc1O,-18% (inactive)
3,Nc1ccc(F)cc1S,83% (active)
4,Brc1ccccc1-c1ncc(-c2ccccc2)o1,47% (inactive)
5,COc1cc(C2SCC(=O)N2c2ccc(-c3ccc(-n4c(-c5ccccc5)nc5ccccc5c4=O)cc3)cc2)ccc1O (centres undefined),3% (inactive)
6,COc1cc(CSc2ccc(O)cc2)cc(O)c1O,2% (inactive)
7,CCOC(=O)C1N=[N+](c2ccccc2)C(=O)/C1=C\n1c(=S)[nH]c2ccc([N+](=O)[O-])cc21 (centres undefined),4% (inactive)
8,Cc1ccc(CC2(OCCN(C)C)CCC(C(C)(C)C)CC2)cc1 (centres undefined),85% (active)
9,C[C@]12CC[C@H](O)CC1=CC[C@@H]1C2CC[C@]2(C)C(=O)NC(=O)CC12 (some centres undefined),94% (active)
10,CCc1c(Cl)c(C)cc(O)c1Cl,19% (inactive)
11,O=C(/C=C(/c1ccccc1)N1CCCCC1)c1ccccc1,5% (inactive)
12,CCCC(=O)Oc1ccc(/C=N/NC(N)=S)nc1,-9% (inactive)
13,CCc1nc2ccc(NCCN(C)C)c3c(=O)c4ccccc4n1c23,23% (inactive)
14,Cc1sc2ccc3ccccc3c2[n+]1C,-41% (inactive)
15,COc1c(O)c(C=O)c(Br)c(C=O)c1O,43% (inactive)
16,Cc1ccc(Cl)cc1NC(=O)OCCN(C)C(=O)Nc1cc(Cl)ccc1C,-30% (inactive)
17,Cc1nc2ccccc2nc1NNc1ccccc1,30% (inactive)

# Same assay, conditions: S. cerevisiae mlh1 strain growth inhibition; at 100.0 µM; active compounds read high
row,Structure (SMILES),growth inhibition
1,CN(C)c1ccc(C2CC(C)(O)Oc3cc4c(cc32)OCO4)cc1 (centres undefined),41% (inactive)
2,O=P(NC1CCCCC1)(OCc1ccccc1)OCc1ccccc1,7% (inactive)
3,C[Si](C)(C)/C=C/CCNC(C#N)c1ccccc1 (centres undefined),95% (active)
4,CCOc1ccc(NC(=O)C2=C(C)NC(C)=C(C(=O)Nc3ccc(OCC)cc3)C2c2cccc([N+](=O)[O-])c2)cc1,86% (active)
5,CN(C)CCOC1(Cc2ccc(F)cc2)CCC(C(C)(C)C)CC1 (centres undefined),98% (active)
6,CC1(C)CC(=O)C(/C=N/c2nc(-c3ccccc3)cs2)=C(O)C1,81% (active)
7,CC(=O)Nc1ccc2c(c1)Cc1cc(N=C3C=CC(=O)O3)ccc1-2,99% (active)
8,O=C1C=C(Cl)C(=O)C(c2ccc(Cl)cc2)=C1,96% (active)
9,CNCCCNc1c2ccccc2nc2cccc([N+](=O)[O-])c12,97% (active)
10,CCCCCCCCCCCC(O)S(=O)(=O)O (centres undefined),94% (active)
11,CC(C)OC(=O)c1ccc(CCc2cc(O)c(Br)cc2O)cc1,94% (active)
12,CCc1cc(O)c(Cl)c(C)c1Cl,81% (active)
13,C(=Nc1ccc(-c2cc(-c3ccccc3)nc3ccc4ccccc4c23)cc1)c1ccccc1,9% (inactive)
14,CSc1nc(C)c(CCOC(C)=O)c(N=P(c2ccccc2)(c2ccccc2)c2ccccc2)n1,92% (active)
15,CS(=O)(=O)SCc1ccc([N+](=O)[O-])cc1,97% (active)
16,COC1=C(OC)C(=O)C(Sc2ccc3ccccc3c2)=CC1=O,95% (active)
17,COc1nc2c(c(=O)n1C)N=C(c1ccccc1)[C@H](C(CC(=O)c1ccccc1)c1ccccc1)C(c1ccccc1)N2 (some centres undefined),60% (inactive)

row,Structure (SMILES),growth inhibition
1,Cc1cc(-c2cc(C)c(O)c(C(C)(C)C)c2)cc(C(C)(C)C)c1O,65% (inactive)
2,Nc1cc(N)c(N=Nc2cccc3c(S(=O)(=O)O)cccc23)cc1N=Nc1cc([N+](=O)[O-])ccc1O,23% (inactive)
3,Nc1ccc(F)cc1S,98% (active)
4,Brc1ccccc1-c1ncc(-c2ccccc2)o1,60% (inactive)
5,COc1cc(C2SCC(=O)N2c2ccc(-c3ccc(-n4c(-c5ccccc5)nc5ccccc5c4=O)cc3)cc2)ccc1O (centres undefined),20% (inactive)
6,COc1cc(CSc2ccc(O)cc2)cc(O)c1O,3% (inactive)
7,CCOC(=O)C1N=[N+](c2ccccc2)C(=O)/C1=C\n1c(=S)[nH]c2ccc([N+](=O)[O-])cc21 (centres undefined),8% (inactive)
8,Cc1ccc(CC2(OCCN(C)C)CCC(C(C)(C)C)CC2)cc1 (centres undefined),98% (active)
9,C[C@]12CC[C@H](O)CC1=CC[C@@H]1C2CC[C@]2(C)C(=O)NC(=O)CC12 (some centres undefined),96% (active)
10,CCc1c(Cl)c(C)cc(O)c1Cl,82% (active)
11,O=C(/C=C(/c1ccccc1)N1CCCCC1)c1ccccc1,96% (active)
12,CCCC(=O)Oc1ccc(/C=N/NC(N)=S)nc1,-14% (inactive)
13,CCc1nc2ccc(NCCN(C)C)c3c(=O)c4ccccc4n1c23,40% (inactive)
14,Cc1sc2ccc3ccccc3c2[n+]1C,41% (inactive)
15,COc1c(O)c(C=O)c(Br)c(C=O)c1O,95% (active)
16,Cc1ccc(Cl)cc1NC(=O)OCCN(C)C(=O)Nc1cc(Cl)ccc1C,11% (inactive)
17,Cc1nc2ccccc2nc1NNc1ccccc1,41% (inactive)

# Source: PubChem BioAssay (NCI)
